About 79,000 compounds went through this panel and 15% of them were active in at least one assay; those are over-represented in the sample as a whole. The source made the active and inactive calls. Rule as the data show it: active = growth inhibition above about 70%; inactive = the rest.
Assays:
[1] = NCI Yeast Anticancer Drug Screen. Data for the rad52 strain (AID 147);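 also: 0% = growth of vehicle-treated control cultures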; details: S. cerevisiae rad52 mutant growth inhibition, stronger effect = higher value
Summary of the method: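 Measured: yeast growth inhibition. System: strain with a defined DNA damage repair alteration. Reference: vehicle-treated control cultures.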

[2] = NCI Yeast Anticancer Drug Screen. Data for the rad50EPP+ strain (AID 151);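 also: 0% = growth of vehicle-treated control cultures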; details: S. cerevisiae rad50 mutant strain, stronger effect = higher value
Summary of the method: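 One strain with a rad50 alteration (rad50EPP+) was compound-treated, its growth then compared to that of vehicle controls.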

[3] = NCI Yeast Anticancer Drug Screen. Data for the mgt1 strain (AID 153); details: S. cerevisiae mgt1 mutant growth inhibition, stronger effect = higher value
Summary of the method: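 After exposure of the mgt1 yeast mutant to compound, growth was measured and reported as inhibition compared with vehicle controls.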

[4] = NCI Yeast Anticancer Drug Screen. Data for the rad50 strain (AID 155);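 also: 0% = growth of vehicle-only cultures of the same strain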; details: S. cerevisiae rad50 strain growth inhibition, stronger effect = higher value
Summary of the method: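 Vehicle-treated cultures provide the reference for the growth inhibition reported for compound-exposed, repair-deficient yeast.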

[5] = NCI Yeast Anticancer Drug Screen. Data for the mec2-1 strain (AID 157); details: S. cerevisiae mec2-1 strain, stronger effect = higher value
Summary of the method: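 Test agents were screened against the mec2-1 yeast strain, with defined DNA repair or cell cycle alteration. Growth was scored as inhibition against vehicle-only controls.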

[6] = NCI Yeast Anticancer Drug Screen. Data for the rad14 strain (AID 159);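 also: 0% = growth of vehicle-treated control cultures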; details: S. cerevisiae rad14 strain growth inhibition, stronger effect = higher value
Summary of the method: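 Inhibition of growth is reported for a repair-deficient yeast mutant following compound treatment, calculated relative to cultures that received vehicle.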

[7] = NCI Yeast Anticancer Drug Screen. Data for the sgs1 mgt1 strain (AID 161);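 also: 0% = growth of cultures given vehicle only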; details: S. cerevisiae sgs1 mgt1 strain, stronger effect = higher value
Summary of the method: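 Inhibition of yeast growth, normalised to vehicle-treated controls, is reported for a strain bearing genetic alterations in DNA damage repair.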

[8] = NCI Yeast Anticancer Drug Screen. Data for the CLN2oe strain (AID 163);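 also: 0% = growth of vehicle-only control cultures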; details: S. cerevisiae CLN2oe strain, stronger effect = higher value
Summary of the method: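 Here, growth inhibition in a cell-cycle-altered yeast strain after compound exposure was quantified against vehicle control growth.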

[9] = NCI Yeast Anticancer Drug Screen. Data for the cln2 rad14 strain (AID 165);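 also: 0% = growth equal to vehicle treated cultures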; details: S. cerevisiae cln2 rad14 strain, stronger effect = higher value
Summary of the method: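 Growth of compound-exposed yeast (cln2 rad14 genotype) measured and expressed as inhibition relative to vehicle.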

[10] = NCI Yeast Anticancer Drug Screen. Data for the bub3 strain (AID 167); details: S. cerevisiae bub3 mutant strain, stronger effect = higher value
Summary of the method: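 Mutant yeast screening strain plus compound; vehicle-treated cultures serve as the 0% inhibition reference.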

[11] = NCI Yeast Anticancer Drug Screen. Data for the wt2 strain (AID 169); details: S. cerevisiae wt2 strain growth inhibition, stronger effect = higher value
Summary of the method: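 Genetically defined yeast strains from a DNA-repair/cell-cycle panel were used. Compound-exposed yeast growth was measured, and the inhibition was calculated relative to vehicle treatment.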

[12] = NCI Yeast Anticancer Drug Screen. Data for the mlh1 strain (AID 171);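 also: 0% = growth of vehicle-treated control cultures of the same strain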; details: S. cerevisiae mlh1 strain growth inhibition, stronger effect = higher value
Summary of the method: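 Here the genetically defined yeast mutant is grown with each compound, and the extent to which its growth falls below that of vehicle-exposed cells is reported.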

[13] = NCI Yeast Anticancer Drug Screen. Data for the sgs1 strain (AID 173);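 also: 0% = growth of vehicle-only control cultures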; details: S. cerevisiae sgs1 mutant, stronger effect = higher value
Summary of the method: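 Relative growth inhibition, referenced to vehicle, was determined in a yeast strain with a defined alteration affecting DNA damage repair or cell cycle control after compound exposure.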

[14] = NCI Yeast Anticancer Drug Screen. Data for the mlh1 rad18 strain (AID 175); details: S. cerevisiae mlh1 rad18 strain growth inhibition, stronger effect = higher value
Summary of the method: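 In this whole-cell yeast screen, a strain with altered DNA damage repair is challenged with compound, and its growth is measured against matched vehicle-treated controls.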

[15] = NCI Yeast Anticancer Drug Screen. Data for the rad18 strain (AID 177); details: S. cerevisiae rad18 mutant growth inhibition, stronger effect = higher value
Summary of the method: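 Screen uses a yeast strain with a defined lesion in DNA damage repair; compound effect is read as loss of growth compared to untreated vehicle cultures.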

[16] = NCI Yeast Anticancer Drug Screen. Data for the wt1 strain (AID 149);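 also: 0% = growth of vehicle-treated wt1 cultures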; details: S. cerevisiae wt1 strain (SPY 50644) growth inhibition, stronger effect = higher value
Summary of the method: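 Each compound is tested on wt1 yeast and the loss of growth versus vehicle gives the inhibition value.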

[17] = at 5.0 µM (retest, dose inferred, filed as 0.5)
[18] = at 50.0 µM (retest, dose inferred, filed as 5.0)

Measured: growth inhibition

Cc1c(C(=O)C(=O)c2ccccc2)c(C)c(C(=O)C(=O)c2ccccc2)c(C)c1C(=O)C(=O)c1ccccc1
inactive: [1]; at 1.2 µM -4% | [1]; at 3.7 µM -5% | [1]; at 11.0 µM -7% | [1]; at 33.0 µM -17% | [1]; at 100.0 µM -14% | [2]; at 1.2 µM 0% | [2]; at 3.7 µM -1% | [2]; at 11.0 µM -3% | [2]; at 33.0 µM -5% | [2]; at 100.0 µM -17% | [3]; at 1.2 µM -2% | [3]; at 3.7 µM -2% | [3]; at 11.0 µM -5% | [3]; at 33.0 µM -21% | [3]; at 100.0 µM -9% | [4]; at 1.2 µM -11% | [4]; at 3.7 µM -21% | [4]; [17] 11% | [4]; at 11.0 µM -29% | [4]; at 33.0 µM -12% | [4]; at 50.0 µM 54.1% | [4]; at 100.0 µM -19% | [5]; at 1.2 µM -2% | [5]; at 3.7 µM 1% | [5]; [17] 18% | [5]; at 11.0 µM -1% | [5]; at 33.0 µM -3% | [5]; at 50.0 µM 61.4% | [5]; at 100.0 µM -11% | [6]; at 1.2 µM -2% | [6]; at 3.7 µM -3% | [6]; at 11.0 µM -4% | [6]; at 33.0 µM -8% | [6]; at 100.0 µM -13% | [7]; [17] -5% | [8]; at 1.2 µM 1% | [8]; at 3.7 µM -5% | [8]; at 11.0 µM -5% | [8]; at 33.0 µM -10% | [8]; at 100.0 µM -13% | [9]; at 50.0 µM 63.1% | [10]; at 1.2 µM -2% | [10]; at 3.7 µM 0% | [10]; at 11.0 µM -2% | [10]; at 33.0 µM -8% | [10]; at 50.0 µM 56.4% | [10]; at 100.0 µM -16% | [11]; at 1.2 µM -3% | [11]; at 3.7 µM -1% | [11]; at 11.0 µM -4% | [11]; at 33.0 µM -6% | [11]; at 100.0 µM -10% | [12]; at 1.2 µM 1% | [12]; at 3.7 µM 1% | [12]; at 11.0 µM 1% | [12]; at 33.0 µM -3% | [12]; at 100.0 µM -8% | [13]; at 1.2 µM 0% | [13]; at 3.7 µM 0% | [13]; at 11.0 µM -4% | [13]; at 33.0 µM -5% | [13]; at 100.0 µM -13% | [14]; [17] 9% | [15]; at 1.2 µM -3% | [15]; at 3.7 µM -4% | [15]; at 11.0 µM -6% | [15]; at 33.0 µM -13% | [15]; at 100.0 µM -20%
active: [4]; [18] 86% | [5]; [18] 90% | [7]; [18] 86% | [7]; at 50.0 µM 75.7% | [9]; [17] 94% | [9]; [18] 84% | [10]; [17] 97% | [10]; [18] 91% | [14]; [18] 87% | [14]; at 50.0 µM 72.5%

CCCS(=O)(=O)Nc1ccc(Nc2c3ccccc3nc3ccccc23)c(OC)c1
inactive: [1]; at 1.2 µM 20% | [1]; at 3.7 µM 64% | [16]; at 1.2 µM -70% | [16]; at 3.7 µM -55% | [16]; at 11.0 µM -64% | [16]; at 33.0 µM -35% | [16]; at 100.0 µM 66% | [3]; at 1.2 µM -21% | [3]; at 3.7 µM -64% | [3]; at 11.0 µM -52% | [3]; at 33.0 µM -10% | [4]; at 1.2 µM 14% | [4]; at 3.7 µM 59% | [4]; at 50.0 µM 7.1% | [5]; at 1.2 µM -59% | [5]; at 3.7 µM -88% | [5]; [17] 2% | [5]; at 11.0 µM -60% | [5]; at 33.0 µM 33% | [5]; at 50.0 µM 12.8% | [6]; at 1.2 µM -62% | [6]; at 3.7 µM -61% | [6]; at 11.0 µM -43% | [6]; at 33.0 µM -16% | [6]; at 100.0 µM 66% | [7]; [17] 36% | [8]; at 1.2 µM -9% | [8]; at 3.7 µM -14% | [8]; at 11.0 µM -11% | [8]; at 33.0 µM 21% | [8]; at 100.0 µM 67% | [9]; [17] 34% | [9]; at 50.0 µM 52% | [10]; at 1.2 µM -67% | [10]; at 3.7 µM -49% | [10]; [17] 40% | [10]; at 11.0 µM -45% | [10]; at 33.0 µM -16% | [10]; at 50.0 µM 37.6% | [10]; at 100.0 µM 65% | [11]; at 1.2 µM -37% | [11]; at 3.7 µM -40% | [11]; at 11.0 µM -41% | [11]; at 33.0 µM -10% | [11]; at 100.0 µM 69% | [12]; at 1.2 µM -85% | [12]; at 3.7 µM -74% | [12]; at 11.0 µM -45% | [12]; at 33.0 µM 9% | [13]; at 1.2 µM -45% | [13]; at 3.7 µM -47% | [13]; at 11.0 µM -41% | [13]; at 33.0 µM 7% | [14]; [17] 66% | [14]; at 50.0 µM 29.4% | [15]; at 1.2 µM -58% | [15]; at 3.7 µM -63% | [15]; at 11.0 µM -43% | [15]; at 33.0 µM -10%
active: [1]; at 11.0 µM 82% | [1]; at 33.0 µM 87% | [1]; at 100.0 µM 93% | [3]; at 100.0 µM 73% | [4]; [17] 79% | [4]; at 11.0 µM 84% | [4]; at 33.0 µM 90% | [4]; [18] 98% | [4]; at 100.0 µM 91% | [5]; [18] 99% | [5]; at 100.0 µM 85% | [7]; [18] 99% | [7]; at 50.0 µM 82.8% | [9]; [18] 98% | [10]; [18] 98% | [12]; at 100.0 µM 74% | [13]; at 100.0 µM 77% | [14]; [18] 98% | [15]; at 100.0 µM 75%

Source: PubChem BioAssay (NCI)
